# Assay results reported in PubChem BioAssay (Tox21).
# Results filed as inconclusive are left out. A call without a number means that no potency is given here. Unmarked numbers belong to inactive results. Activity calls are given as the source filed them. Calls come from the whole dose curve; as a rule, active = well fitted activation curve with a large enough effect in the repeat runs; inconclusive = weak or mixed curves; inactive = flat fitted curve, though single readings scatter. Positions of bridges follow the written chain, without caps; N, C: chain ends. Where a SMILES comes first, the peptide text is derived from it. Non-standard residues stand in square brackets, D forms with d. Residues, ends and D or L forms follow the SMILES beside them. hArg = N=C(N)NCCCC[C@H](N)C(=O)O; Mpa = O=C(O)CCS
# Assay: A CellTox Green Cytotoxicity Assay to monitor cytotoxicity in HepG2 cells - 32 hour (AID 1224883); note: nearly all actives have a fitted effect of over 50% in size
# Details: CellTox Green fluorescence; series mostly up to 76.8 µM
# Description: National Center for Advancing Translational Sciences [NCATS]
# NIH Chemical Genomics Center [NCGC]
# U.S. Environmental Protection Agency [EPA]
# National Institutes of Environmental Health Sciences [NIEHS]
# National Toxicology Program [NTP]
# Cell-based models are critical for drug discovery. Determining the natural cytotoxic effects resulting from test compounds is an essential research activity. A CellTox Green Cytotoxicity Assay to monitor cytotoxicity in real time of continues cell culture during 40 hours of the compound treatment was used to screen Tox21 10K library compounds in HepG2 cells. CellTox Green Cytotoxicity Assay is a nonlytic, homogeneous, biofluorescent method to measure cytotoxicity in cell culture after experimental manipulation. The assay system uses a proprietary asymmetric cyanine dye that is excluded from viable cells but preferentially stains the dead cell's DNA. […] Viable cells produce no appreciable increases in fluorescence. Therefore, the fluorescence signal produced by the binding interaction with dead cell DNA is proportional to cytotoxicity.
# The mixture of HepG2 cell suspension and reagents were dispensed at 600cells/6 ul/well in 1536-well tissue culture treated black solid bottom plates using a Multidrop dispenser. After the assay plates were incubated at a 37 C/5% CO2 incubator for 5 hours, 23 nL of compounds dissolved in DMSO, positive and negative controls was transferred to the assay plate by a pintool work station. The plates were incubated at 37 C for 40 hours. The fluorescence intensity were measured at 0h, 8h, 16h, 24h, 32h and 40h time points using ViewLux plate reader during compound treatment.
Structure (SMILES),Potency,cytotoxicity increase
CN(C)CC/C=C1/c2ccccc2COc2ccc(CC(=O)O)cc21,inactive,
O=C(CCCCC(=O)Nc1c(I)cc(I)c(C(=O)O)c1I)Nc1c(I)cc(I)c(C(=O)O)c1I,inactive,
CCCCCCCCCOC(=O)c1ccccc1C(=O)OCCCCCCCCC,inactive,
NC(=O)[C@@H]1CSSCCC(=O)N[C@@H](CCCCN=C(N)N)C(=O)NCC(=O)N[C@@H](CC(=O)O)C(=O)N[C@@H](Cc2c[nH]c3ccccc23)C(=O)N2CCC[C@H]2C(=O)N1 ([Mpa][hArg]GDWPC-NH2; disulfide 1-7),inactive,
CC(Oc1cc(Cl)ccc1Cl)C(=O)O (stereo not given),inactive,
O=C1NC(c2ccccc2)(c2ccccc2)C(=O)N1COP(=O)(O)O,inactive,
O=C(CCCl)NCCc1ccccc1,inactive,
C[Si]1(C)O[Si](C)(C)O[Si](C)(C)O[Si](C)(C)O[Si](C)(C)O1,inactive,
[O-][n+]1cccc(/C(Cl)=N/OC[C@@H](O)CN2CCCCC2)c1,inactive,
Cc1c(C(=O)c2c[nH]n(C)c2=O)ccc(S(C)(=O)=O)c1C1=NOCC1,inactive,
CC1CCc2c(N3CCC(O)CC3)c(F)cc3c(=O)c(C(=O)O)cn1c23 (stereo not given),inactive,
O=C(O)CONC(=O)c1ccccc1,inactive,
CCCCC1CCC(O)CC1 (stereo not given),inactive,
Cc1ccc2c(c1)C(=O)c1ccccc1C2=O,inactive,
CO/N=C(/C(=O)N[C@@H]1C(=O)N2C(C(=O)[O-])=C(C[n+]3ccn4ncccc43)CS[C@H]12)c1nsc(N)n1,inactive,
Cc1c(NC(=O)c2cccnc2)c(=O)n(-c2ccccc2)n1C,inactive,
O=C(Cn1ccnc1[N+](=O)[O-])NCc1ccccc1,inactive,
CC1c2ccccc2CN1NC(=O)c1ccc(Cl)c(S(N)(=O)=O)c1 (stereo not given),inactive,
CCCCCCCCCCCCCCCCCCOCCO,,1.19% [at 15.8 µM]
CC(=O)N[C@@H](CO)C(=O)N[C@@H](CC(=O)O)C(=O)N[C@@H](CCCCN)C(=O)N1CCC[C@H]1C(=O)O (Ac-SDKP-OH),inactive,

Structure (SMILES),Potency,cytotoxicity increase
C[C@H]1[C@@H](c2ccccc2)NC(=O)N1C,inactive,
O=C=NCC1CCCC(CN=C=O)C1 (stereo not given),inactive,
Cc1c(N)cccc1Cl,inactive,
CC(C)=CCC/C(C)=C/COC=O,inactive,
CCCC(=O)OC/C=C(\C)CCC=C(C)C,inactive,
CCCC(=O)Nc1ccc(OCC(O)CNC(C)C)c(C(C)=O)c1 (stereo not given),inactive,
ONc1ccccc1,inactive,
OCC1CCC(CO)CC1 (stereo not given),inactive,
C/C=C(\C)C(C)=O,inactive,
CCCCCCCCCCCCCCC(=O)NC(CO)CCCCCCCCCCCCCC (stereo not given),inactive,
C#CCN[C@@H]1CCc2ccccc21,inactive,
CC(C)=CCC[C@@](C)(O)[C@H]1CC=C(C)CC1,inactive,
O=NN(CCCl)C(=O)NC1CCCCC1,inactive,
CCCCCCC1(C)CCC(=O)O1 (stereo not given),inactive,
COc1ccc(CCO)cc1,inactive,
CN1C[C@@H]2C[C@H]1CN2c1cc2c(cc1F)c(=O)c(C(=O)O)cn2C1CC1,,0.396% [at 15.8 µM]
CCCCOCCOC(=O)COc1ccc(Cl)cc1Cl,inactive,
CC(C)NC(=O)c1ccc(C=O)cc1,inactive,
CC(=O)CC(=O)Nc1ccc(C)cc1C,inactive,
CCOc1cccc(N)c1,inactive,
